Reference: PubChem BioAssay (NCI)
The panel holds about 79,000 compounds, 15% with a hit somewhere; the sample as a whole holds those more often. The source made the active and inactive calls. No stated cut-off is given here; in the data, active means growth inhibition above about 70%; inactive means the rest.

What was measured:
[1] = NCI Yeast Anticancer Drug Screen. Data for the rad52 strain (AID 147);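 further: 0% = growth of vehicle-treated control cultures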; conditions: S. cerevisiae rad52 mutant growth inhibition, hits give high values
Summary of the method: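 Inhibition of yeast growth, referenced to vehicle controls, was the measured output for a strain with defective DNA damage repair.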

[2] = NCI Yeast Anticancer Drug Screen. Data for the wt1 strain (AID 149);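 further: 0% = growth of vehicle-treated wt1 cultures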; conditions: S. cerevisiae wt1 strain (SPY 50644) growth inhibition, hits give high values
Summary of the method: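 Each compound is tested on wt1 yeast and the loss of growth versus vehicle gives the inhibition value.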

[3] = NCI Yeast Anticancer Drug Screen. Data for the rad50EPP+ strain (AID 151);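 further: 0% = growth of vehicle-treated control cultures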; conditions: S. cerevisiae rad50 mutant strain, hits give high values
Summary of the method: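 Genetically defined yeast (rad50EPP+, DNA damage repair alteration) is grown with compound, and inhibition of growth is expressed relative to vehicle-treated controls.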

[4] = NCI Yeast Anticancer Drug Screen. Data for the mgt1 strain (AID 153); conditions: S. cerevisiae mgt1 mutant growth inhibition, hits give high values
Summary of the method: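 In the mgt1 strain, test compounds were added and growth inhibition was determined relative to vehicle-treated controls.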

[5] = NCI Yeast Anticancer Drug Screen. Data for the rad50 strain (AID 155);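 further: 0% = growth of vehicle-only cultures of the same strain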; conditions: S. cerevisiae rad50 strain growth inhibition, hits give high values
Summary of the method: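 Vehicle-treated cultures provide the reference for the growth inhibition reported for compound-exposed, repair-deficient yeast.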

[6] = NCI Yeast Anticancer Drug Screen. Data for the mec2-1 strain (AID 157); conditions: S. cerevisiae mec2-1 strain, hits give high values
Summary of the method: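 Each compound was tested on mec2-1 yeast, a strain altered in DNA damage repair or cell cycle control. Growth inhibition is reported relative to vehicle.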

[7] = NCI Yeast Anticancer Drug Screen. Data for the rad14 strain (AID 159);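 further: 0% = growth of vehicle-treated control cultures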; conditions: S. cerevisiae rad14 strain growth inhibition, hits give high values
Summary of the method: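 Inhibition of growth is reported for a repair-deficient yeast mutant following compound treatment, calculated relative to cultures that received vehicle.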

[8] = NCI Yeast Anticancer Drug Screen. Data for the sgs1 mgt1 strain (AID 161);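 further: 0% = growth of cultures given vehicle only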; conditions: S. cerevisiae sgs1 mgt1 strain, hits give high values
Summary of the method: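 Mutant yeast exposed to compound; growth scored against vehicle-only wells.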

[9] = NCI Yeast Anticancer Drug Screen. Data for the CLN2oe strain (AID 163);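 further: 0% = growth of vehicle-only control cultures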; conditions: S. cerevisiae CLN2oe strain, hits give high values
Summary of the method: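 First, the altered yeast strain was treated with each compound; second, its growth was measured; finally, inhibition was derived by comparison with vehicle controls.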

[10] = NCI Yeast Anticancer Drug Screen. Data for the cln2 rad14 strain (AID 165);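 further: 0% = growth equal to vehicle treated cultures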; conditions: S. cerevisiae cln2 rad14 strain, hits give high values
Summary of the method: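 Test compounds were added to cln2 rad14 yeast cultures; inhibition of growth was then determined by comparison with vehicle treatment.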

[11] = NCI Yeast Anticancer Drug Screen. Data for the bub3 strain (AID 167); conditions: S. cerevisiae bub3 mutant strain, hits give high values
Summary of the method: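 Mutant yeast screening strain plus compound; vehicle-treated cultures serve as the 0% inhibition reference.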

[12] = NCI Yeast Anticancer Drug Screen. Data for the wt2 strain (AID 169); conditions: S. cerevisiae wt2 strain growth inhibition, hits give high values
Summary of the method: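 The panel's yeast strains carry defined changes in DNA repair or cell cycle genes. Each strain is grown with compound, and growth loss is scored relative to vehicle.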

[13] = NCI Yeast Anticancer Drug Screen. Data for the mlh1 strain (AID 171);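 further: 0% = growth of vehicle-treated control cultures of the same strain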; conditions: S. cerevisiae mlh1 strain growth inhibition, hits give high values
Summary of the method: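 Inhibition values reflect reduced yeast growth in the presence of compound, referenced to vehicle controls, using a strain chosen for its alteration in DNA repair or cell cycle control.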

[14] = NCI Yeast Anticancer Drug Screen. Data for the sgs1 strain (AID 173);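 further: 0% = growth of vehicle-only control cultures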; conditions: S. cerevisiae sgs1 mutant, hits give high values
Summary of the method: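 Vehicle-treated cultures served as reference for growth inhibition of a yeast strain altered in DNA damage repair or cell cycle control after compound exposure.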

[15] = NCI Yeast Anticancer Drug Screen. Data for the mlh1 rad18 strain (AID 175); conditions: S. cerevisiae mlh1 rad18 strain growth inhibition, hits give high values
Summary of the method: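 Inhibition values reflect reduced growth of mutant yeast versus vehicle-treated controls following compound exposure; the mutations affect DNA damage repair.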

[16] = NCI Yeast Anticancer Drug Screen. Data for the rad18 strain (AID 177); conditions: S. cerevisiae rad18 mutant growth inhibition, hits give high values
Summary of the method: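 Steps: expose repair-mutant yeast to compound; measure growth; express as inhibition relative to vehicle control.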

[17] = at 5.0 µM (retest, dose inferred, filed as 0.5)
[18] = at 50.0 µM (retest, dose inferred, filed as 5.0)

Measured: growth inhibition

CC1(c2ccccc2)O[C@@H]2C[C@H]3[C@@H]4CCC5=CC(=O)C=C[C@]5(C)[C@@]4(F)[C@@H](O)C[C@]3(C)[C@]2(C(=O)CO)O1 (stereo partly drawn)
active: [1]; at 100.0 µM 98% | [2]; at 100.0 µM 94% | [4]; at 100.0 µM 98% | [5]; at 50.0 µM 92.7% | [5]; at 100.0 µM 97% | [6]; at 50.0 µM 91.2% | [6]; at 100.0 µM 98% | [7]; at 33.0 µM 75% | [7]; at 100.0 µM 99% | [8]; at 50.0 µM 92.1% | [9]; at 100.0 µM 98% | [10]; at 50.0 µM 95.8% | [11]; at 50.0 µM 90.9% | [11]; at 100.0 µM 95% | [12]; at 100.0 µM 98% | [13]; at 100.0 µM 96% | [14]; at 100.0 µM 97% | [15]; at 50.0 µM 96.2% | [16]; at 33.0 µM 76% | [16]; at 100.0 µM 98%
inactive: [1]; at 1.2 µM -3% | [1]; at 3.7 µM -2% | [1]; at 11.0 µM 6% | [1]; at 33.0 µM 62% | [2]; at 1.2 µM 0% | [2]; at 3.7 µM 6% | [2]; at 11.0 µM 3% | [2]; at 33.0 µM 24% | [3]; at 1.2 µM 3% | [3]; at 3.7 µM 3% | [3]; at 11.0 µM 7% | [3]; at 33.0 µM 11% | [3]; at 100.0 µM 23% | [4]; at 1.2 µM -2% | [4]; at 3.7 µM -5% | [4]; at 11.0 µM -5% | [4]; at 33.0 µM 53% | [5]; at 1.2 µM -2% | [5]; at 3.7 µM 0% | [5]; [17] 15% | [5]; at 11.0 µM 6% | [5]; at 33.0 µM 51% | [5]; [18] 35% | [6]; at 1.2 µM 3% | [6]; at 3.7 µM 5% | [6]; [17] 1% | [6]; at 11.0 µM 10% | [6]; at 33.0 µM 41% | [6]; [18] 8% | [7]; at 1.2 µM -2% | [7]; at 3.7 µM 2% | [7]; at 11.0 µM 11% | [8]; [17] 2% | [8]; [18] 33% | [9]; at 1.2 µM -5% | [9]; at 3.7 µM -11% | [9]; at 11.0 µM -4% | [9]; at 33.0 µM 53% | [10]; [17] 6% | [10]; [18] 15% | [11]; at 1.2 µM -3% | [11]; at 3.7 µM -10% | [11]; [17] -11% | [11]; at 11.0 µM -4% | [11]; at 33.0 µM 21% | [11]; [18] 10% | [12]; at 1.2 µM 1% | [12]; at 3.7 µM -1% | [12]; at 11.0 µM -2% | [12]; at 33.0 µM 60% | [13]; at 1.2 µM -1% | [13]; at 3.7 µM 2% | [13]; at 11.0 µM 5% | [13]; at 33.0 µM 66% | [14]; at 1.2 µM 0% | [14]; at 3.7 µM 3% | [14]; at 11.0 µM 10% | [14]; at 33.0 µM 62% | [15]; [17] -4% | [15]; [18] 56% | [16]; at 1.2 µM -1% | [16]; at 3.7 µM 4% | [16]; at 11.0 µM 21%
